Measurements: PubChem BioAssay AID1159580 (chemical genetic matrix, 2015)
The whole screen tested about 5,500 compounds, of which about 2,000 (36%) were called active. Not shown: some 18% with an inconclusive outcome. Cut-off read from the data, not from the text of the source: active = normalized growth mostly below about 0.91 (no sharp cut-off); inconclusive = no clear call, values can overlap the other calls; inactive = mostly above about 0.92. Some of the results follow.

Assay: chemical genetic growth profiling, strain panel (AID 1159580);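 note: tested at 20 µM; growth read once vehicle control cultures reached saturation at 30 °C; 1 = growth at the plate median or of vehicle wells; lower values mean less growth of the strain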
Conditions: S. cerevisiae deletion strains, growth OD
[1] = locus YAR019C, strain CDC15, stronger effect = lower value
[2] = locus YBL105C, strain PKC1, stronger effect = lower value
[3] = locus YBR135W, strain CKS1, stronger effect = lower value
[4] = locus YBR136W, strain MEC1, stronger effect = lower value
[5] = locus YBR160W, strain CDC28, stronger effect = lower value
[6] = locus YDL017W, strain CDC7, stronger effect = lower value
[7] = locus YDL028C, strain MPS1, stronger effect = lower value
[8] = locus YDL101C, strain DUN1, stronger effect = lower value
[9] = locus YDL108W, strain KIN28, stronger effect = lower value
[10] = locus YDL132W, strain cdc53, stronger effect = lower value
[11] = locus YDL214C, strain PRR2, stronger effect = lower value
[12] = locus YDR052C, strain DBF4, stronger effect = lower value
[13] = locus YDR054C, strain cdc34, stronger effect = lower value
[14] = locus YDR226W, strain ADK1, stronger effect = lower value
[15] = locus YDR477W, strain SNF1, stronger effect = lower value
[16] = locus YER123W, strain YCK3, stronger effect = lower value
[17] = locus YER133W, strain GLC7, stronger effect = lower value
[18] = locus YFL009W, strain cdc4, stronger effect = lower value
[19] = locus YFL029C, strain CAK1, stronger effect = lower value
[20] = locus YFR003C, strain YPI1, stronger effect = lower value
[21] = locus YFR019W, strain FAB1, stronger effect = lower value
[22] = locus YFR028C, strain CDC14, stronger effect = lower value
[23] = locus YGR040W, strain KSS1, stronger effect = lower value
[24] = locus YGR092W, strain DBF2, stronger effect = lower value
[25] = locus YHR030C, strain SLT2, stronger effect = lower value
[26] = locus YHR079C, strain IRE1, stronger effect = lower value
[27] = locus YHR205W, strain SCH9, stronger effect = lower value
[28] = locus YIL147C, strain SLN1, stronger effect = lower value
[29] = locus YJL095W, strain BCK1, stronger effect = lower value
[30] = locus YJL128C, strain PBS2, stronger effect = lower value
[31] = locus YJL157C, strain FAR1, stronger effect = lower value
[32] = locus YJR016C, strain ILV3, stronger effect = lower value
[33] = locus YJR066W, strain TOR1 (second series), stronger effect = lower value
[34] = locus YKL048C, strain ELM1, stronger effect = lower value
[35] = locus YKL067W, strain YNK1, stronger effect = lower value
[36] = locus YKL101W, strain HSL1, stronger effect = lower value
[37] = locus YKL193C, strain SDS22, stronger effect = lower value
[38] = locus YKL203C, strain TOR2, stronger effect = lower value
[39] = locus YLR113W, strain HOG1, stronger effect = lower value
[40] = locus YLR133W, strain CKI1, stronger effect = lower value
[41] = locus YLR403W, strain SFP1, stronger effect = lower value
[42] = locus YML070W, strain DAK1, stronger effect = lower value
[43] = locus YMR001C, strain CDC5, stronger effect = lower value
[44] = locus YMR205C, strain PFK2 (second series), stronger effect = lower value
[45] = locus YMR277W, strain FCP1, stronger effect = lower value
[46] = locus YNL006W, strain LST8, stronger effect = lower value
[47] = locus YNL020C, strain ARK1, stronger effect = lower value
[48] = locus YNL161W, strain CBK1, stronger effect = lower value
[49] = locus YNL207W, strain RIO2, stronger effect = lower value
[50] = locus YNL222W, strain SSU72, stronger effect = lower value
[51] = locus YNL307C, strain MCK1 (second series), stronger effect = lower value
[52] = locus YOL078W, strain AVO1, stronger effect = lower value
[53] = locus YOL136C, strain PFK27, stronger effect = lower value
[54] = locus YOR061W, strain CKA2, stronger effect = lower value
[55] = locus YOR119C, strain RIO1, stronger effect = lower value
[56] = locus YOR231W, strain MKK1, stronger effect = lower value
[57] = locus YOR329C, strain SCD5, stronger effect = lower value
[58] = locus YPL031C, strain PHO85, stronger effect = lower value
[59] = locus YPL153C, strain RAD53, stronger effect = lower value
[60] = locus YPL204W, strain HRR25, stronger effect = lower value
[61] = locus YPL209C, strain IPL1, stronger effect = lower value
[62] = locus YPL256C, strain CLN2, stronger effect = lower value
[63] = locus YPR025C, strain CCL1, stronger effect = lower value
[64] = locus YPR106W, strain ISR1, stronger effect = lower value
[65] = locus YPR111W, strain DBF20, stronger effect = lower value
[66] = strain NNK1, stronger effect = lower value
[67] = strain TSCII, stronger effect = lower value

Measured: normalized growth

Cc1ccc(-c2nc(NS(=O)(=O)c3cccc4nonc34)sc2C)cc1Cl
inactive: [1] 0.965 | [2] 0.972 | [3] 0.967 | [4] 0.973 | [5] 0.959 | [6] 0.97 | [7] 0.976 | [8] 0.962 | [9] 0.975 | [10] 0.964 | [11] 0.984 | [12] 0.972 | [13] 0.961 | [14] 0.97 | [15] 0.975 | [16] 1 | [17] 0.994 | [18] 0.972 | [19] 0.946 | [20] 0.965 | [21] 0.997 | [22] 0.964 | [23] 0.962 | locus YGR052W, strain FMP48, stronger effect = lower value 1.07 | [24] 0.991 | [25] 1.06 | [26] 1.07 | locus YHR082C, strain KSP1, stronger effect = lower value 1.09 | [27] 0.981 | [28] 0.972 | [29] 1.06 | [30] 0.975 | [31] 0.999 | [32] 0.972 | [33] 0.985 | locus YJR066W, strain TOR1, stronger effect = lower value 1.1 | [34] 0.981 | [35] 1 | [36] 0.967 | [37] 0.968 | [38] 1.04 | [39] 0.963 | [40] 0.978 | [41] 0.985 | [42] 0.987 | [43] 0.967 | [44] 0.981 | [45] 0.975 | [46] 0.967 | [47] 0.978 | [48] 0.959 | locus YNL183C, strain NPR1, stronger effect = lower value 1.01 | [49] 0.953 | [50] 0.947 | [51] 0.984 | [52] 0.951 | [53] 0.999 | [54] 0.988 | [55] 1.03 | [56] 1.01 | [57] 0.973 | [58] 0.993 | [59] 0.992 | [60] 0.991 | [61] 0.951 | [62] 1.01 | [63] 0.97 | [64] 0.963 | [65] 0.953 | [66] 0.971 | [67] 0.956

Cc1ccc(S(=O)(=O)Nc2nc(-c3ccc(C)c(Cl)c3)c(C)s2)cc1
active: [25] 1.77 [resistant] | [26] 2.3 [resistant] | [29] 1.77 [resistant] | [39] 1.41 [resistant] | [56] 2.03 [resistant] | [62] 1.74 [resistant]
inactive: [1] 0.994 | [2] 0.99 | [3] 0.98 | [4] 0.991 | [5] 0.988 | [6] 0.991 | [7] 0.988 | [8] 0.989 | [9] 0.993 | [10] 0.983 | [11] 0.989 | [12] 0.983 | [13] 0.989 | [14] 0.985 | [15] 1.04 | [16] 1.02 | [17] 1.02 | [18] 0.989 | [19] 0.998 | [20] 0.992 | [21] 1.02 | [22] 0.99 | [23] 1.02 | [24] 1.01 | [27] 0.942 | [28] 0.983 | [30] 0.925 | [31] 1.02 | [32] 0.979 | [33] 1.04 | [34] 0.986 | [35] 0.997 | [36] 0.981 | [37] 0.986 | [38] 1.08 | [40] 0.995 | [41] 1.02 | [42] 0.99 | [43] 0.988 | [44] 0.987 | [45] 0.992 | [46] 0.981 | [47] 0.996 | [48] 0.992 | [49] 0.996 | [50] 0.996 | [51] 0.982 | [52] 0.991 | [53] 0.987 | [54] 1.02 | [55] 1.05 | [57] 0.985 | [58] 1.02 | [59] 1.01 | [60] 1.03 | [61] 0.986 | [63] 0.985 | [64] 0.992 | [65] 0.987 | [66] 0.995 | [67] 0.994
